This is part of a sample that, as a whole, favours compounds with a hit. Of some 83,000 tested, about 20% had one in any assay.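 Compound tested at a single concentration for 48 hours in 96-well plates; a percent growth value below 10 was scored as active.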 A number with no mark means an inactive call. Activity calls are given as the source filed them.
System: HL-60(TB) leukemia
Test: NCI-60 one-dose screen, 48 h (100 = growth as untreated, 0 = no growth, -100 = all killed)
Conditions: 10 µM unless noted

| Compound | growth |
| --- | --- |
| CCC(N)(C(=O)O)c1ccc(F)cc1 (centres undefined) | 87.1% |
| O=c1[nH]nc(-c2ccc(Br)cc2)cc1Cc1ccc(O)cc1 | 85.4% |
| O=[N+]([O-])c1ccc2[nH]c3nccc(NCc4cccc(Cl)c4)c3c2c1 | 82.9% |
| C=C1C(=O)O[C@H]2[C@H]1CC/C(COC(=O)c1cc3cc(OC)ccc3[nH]1)=C\CC[C@@]1(C)O[C@@H]21 | -34.5% (active) |
| CCOC(=O)c1c(C)nc2c(c1N)C(=O)C(=O)N2Cc1ccc(C(F)(F)F)cc1 | 43.5% |
| COc1ccc(-n2cc(-c3ccccc3)c3c(SCC(=O)N/N=C/c4ccc([N+](=O)[O-])cc4)ncnc32)cc1 | 103% |
| COc1ccc2c(c1)C(=Nc1cc(OC)c(OC)c(OC)c1)C(=O)N2 | 96.1% |
| CSc1nc(-c2ccco2)c2c(N)[nH]nc2n1 | 82.9% |
| CC/C=C\C[C@H]1C/C=C2/C(=O)C=C[C@H]2C/C=C\CCCC(=O)O1 | 7.94% (active) |
| C=C[C@@H]1CCC/C=C/[C@@H]2C[C@H](O)C[C@H]2[C@H](O)/C=C/C(=O)O1 | 8.25% (active) |
| FC(F)(F)c1ccc(/C=N/Nc2nnc3n2N=C(c2ccc(Cl)cc2)CS3)cc1 | 93.3% |
| C=CCn1c(-c2ccc(-c3nc4ccc(C)cc4[nH]3)cc2)n[nH]c1=S | 110% |
| CCCCCCCCCCC(C(O)c1ccccc1)N1CCCCC1 (centres undefined) | -28.5% (active) |
| CC1=NC(=S)NC(c2ccccc2)/C1=C1/CC(c2ccccc2O)NN1 (centres undefined) | 97.2% |
